Experimental data from PubChem BioAssay.
Values without a mark were called inactive. The rule behind the calls is not given here.

Each compound was assayed against Pantothenate synthetase (Mycobacterium tuberculosis (strain ATCC 25618 / H37Rv)) (UniProt P9WIL5) (assay: Recombinant Mtb pantothenate synthetase (PanC) inhibitors, coupled enzyme, confirmatory (AID 375;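 note: 0% = full reaction with vehicle and 100% = no enzyme background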)). Conditions: coupled enzyme assay; at 10 µM, stronger effect = higher value.
Sequence of Pantothenate synthetase (Mycobacterium tuberculosis (strain ATCC 25618 / H37Rv)) (P9WIL5 whole entry, looked up): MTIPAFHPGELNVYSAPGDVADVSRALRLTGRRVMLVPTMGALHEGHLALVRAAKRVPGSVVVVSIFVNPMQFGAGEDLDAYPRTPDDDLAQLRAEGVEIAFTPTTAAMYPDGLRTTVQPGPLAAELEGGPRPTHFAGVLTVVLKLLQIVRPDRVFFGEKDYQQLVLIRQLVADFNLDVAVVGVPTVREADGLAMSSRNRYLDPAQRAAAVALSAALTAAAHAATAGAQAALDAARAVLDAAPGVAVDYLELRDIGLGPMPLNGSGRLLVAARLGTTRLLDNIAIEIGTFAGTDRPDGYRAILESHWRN

| SMILES | inhibition |
| --- | --- |
| O=C(OC1CCOC1=O)c1ccc(S(=O)(=O)N2CCCCCC2)cc1 (configuration not stated) | 0% |
| CCOC(=O)C1CCN(C(=O)CCCCn2c(=O)[nH]c3ccccc3c2=O)CC1 | 2% |
| CCc1c(C)nc(N2CCN(Cc3ccccc3)CC2)[nH]c1=O | 3% |
| O=C(Cn1ncc2c1-c1ccccc1OC2)N1CCc2ccccc21 | 0% |
| COc1ccc(Cc2nc(-c3ccc(Br)cc3)no2)cc1 | 7% |
| O=C(Nc1ccccc1C(=O)NCCCn1ccnc1)c1ccccc1 | 3% |
| Cc1ccc(NC(=O)Nc2ccc3c(c2)N(C)C(=O)CS3)nc1 | 5% |
| COCCn1c(SCC(=O)Nc2sc(C)c(C)c2C#N)nnc1C(C)C | 0% |
| COc1ccc(C2(C(=O)Nc3cc(C)on3)CCOCC2)cc1 | 2% |
| CCOC(=O)C1CCN(c2c(NC3CCCCCCC3)c(=O)c2=O)CC1 | 3% |
| COc1ccc(-c2nc(C#N)c(NCCCN(C)C)o2)cc1OC | 0% |
| CCCCN(c1ccccc1)S(=O)(=O)c1ccc2c(c1)CCN2C(=O)CCC(=O)O | 0% |
| Cc1[nH]nc(N=CC2=C(O)CC(C)(C)CC2=O)c1-c1ccc(Cl)cc1 | 0% |
| CCc1cccc2c(=O)c(C(=O)NCCN3CCOCC3)c[nH]c12 | 10% |
| O=C(CSc1nc2ccccc2[nH]1)c1ccc2c(c1)OCO2 | 0% |
| Cc1cc2ccccc2c(=O)n1CC(=O)Nc1ccc2c(c1)OCO2 | 0% |
| CCCCCn1c(=O)[nH]c2cc(C(=O)NCCN3CCOCC3)ccc2c1=O | 1% |
